Measurements taken from PubChem BioAssay AID1053205 (Broad Institute, 2014).
Entries with a potency or affinity are not part of this list. Inconclusive results are not listed.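 How the source made its calls: active means compounds lowering the FRET ratio whose fitted half-maximal concentration is at most twice their top tested dose; inconclusive means flat partial drop between 30 and 70 percent, or bad fit; inactive means the rest.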

target: Voltage-dependent L-type calcium channel subunit alpha-1D (Homo sapiens) (UniProt Q01668); assay: disruptors of CaV1.3 IQ/ICDI domain association – cell-based, HEK293, YFP-IQ/CFP-ICDI FRET, cherry-picks, dose response (AID 1053205); conditions: HEK293 YFP-IQ/CFP-ICDI FRET ratio, 10 min; series mostly up to 35 µM; FRET change, negative = inhibition: at the top concentration;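 further: 0% = median of neutral control wells and -100% = median of positive control wells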
Sequence (Q01668 whole entry, looked up, the tested form may be a part): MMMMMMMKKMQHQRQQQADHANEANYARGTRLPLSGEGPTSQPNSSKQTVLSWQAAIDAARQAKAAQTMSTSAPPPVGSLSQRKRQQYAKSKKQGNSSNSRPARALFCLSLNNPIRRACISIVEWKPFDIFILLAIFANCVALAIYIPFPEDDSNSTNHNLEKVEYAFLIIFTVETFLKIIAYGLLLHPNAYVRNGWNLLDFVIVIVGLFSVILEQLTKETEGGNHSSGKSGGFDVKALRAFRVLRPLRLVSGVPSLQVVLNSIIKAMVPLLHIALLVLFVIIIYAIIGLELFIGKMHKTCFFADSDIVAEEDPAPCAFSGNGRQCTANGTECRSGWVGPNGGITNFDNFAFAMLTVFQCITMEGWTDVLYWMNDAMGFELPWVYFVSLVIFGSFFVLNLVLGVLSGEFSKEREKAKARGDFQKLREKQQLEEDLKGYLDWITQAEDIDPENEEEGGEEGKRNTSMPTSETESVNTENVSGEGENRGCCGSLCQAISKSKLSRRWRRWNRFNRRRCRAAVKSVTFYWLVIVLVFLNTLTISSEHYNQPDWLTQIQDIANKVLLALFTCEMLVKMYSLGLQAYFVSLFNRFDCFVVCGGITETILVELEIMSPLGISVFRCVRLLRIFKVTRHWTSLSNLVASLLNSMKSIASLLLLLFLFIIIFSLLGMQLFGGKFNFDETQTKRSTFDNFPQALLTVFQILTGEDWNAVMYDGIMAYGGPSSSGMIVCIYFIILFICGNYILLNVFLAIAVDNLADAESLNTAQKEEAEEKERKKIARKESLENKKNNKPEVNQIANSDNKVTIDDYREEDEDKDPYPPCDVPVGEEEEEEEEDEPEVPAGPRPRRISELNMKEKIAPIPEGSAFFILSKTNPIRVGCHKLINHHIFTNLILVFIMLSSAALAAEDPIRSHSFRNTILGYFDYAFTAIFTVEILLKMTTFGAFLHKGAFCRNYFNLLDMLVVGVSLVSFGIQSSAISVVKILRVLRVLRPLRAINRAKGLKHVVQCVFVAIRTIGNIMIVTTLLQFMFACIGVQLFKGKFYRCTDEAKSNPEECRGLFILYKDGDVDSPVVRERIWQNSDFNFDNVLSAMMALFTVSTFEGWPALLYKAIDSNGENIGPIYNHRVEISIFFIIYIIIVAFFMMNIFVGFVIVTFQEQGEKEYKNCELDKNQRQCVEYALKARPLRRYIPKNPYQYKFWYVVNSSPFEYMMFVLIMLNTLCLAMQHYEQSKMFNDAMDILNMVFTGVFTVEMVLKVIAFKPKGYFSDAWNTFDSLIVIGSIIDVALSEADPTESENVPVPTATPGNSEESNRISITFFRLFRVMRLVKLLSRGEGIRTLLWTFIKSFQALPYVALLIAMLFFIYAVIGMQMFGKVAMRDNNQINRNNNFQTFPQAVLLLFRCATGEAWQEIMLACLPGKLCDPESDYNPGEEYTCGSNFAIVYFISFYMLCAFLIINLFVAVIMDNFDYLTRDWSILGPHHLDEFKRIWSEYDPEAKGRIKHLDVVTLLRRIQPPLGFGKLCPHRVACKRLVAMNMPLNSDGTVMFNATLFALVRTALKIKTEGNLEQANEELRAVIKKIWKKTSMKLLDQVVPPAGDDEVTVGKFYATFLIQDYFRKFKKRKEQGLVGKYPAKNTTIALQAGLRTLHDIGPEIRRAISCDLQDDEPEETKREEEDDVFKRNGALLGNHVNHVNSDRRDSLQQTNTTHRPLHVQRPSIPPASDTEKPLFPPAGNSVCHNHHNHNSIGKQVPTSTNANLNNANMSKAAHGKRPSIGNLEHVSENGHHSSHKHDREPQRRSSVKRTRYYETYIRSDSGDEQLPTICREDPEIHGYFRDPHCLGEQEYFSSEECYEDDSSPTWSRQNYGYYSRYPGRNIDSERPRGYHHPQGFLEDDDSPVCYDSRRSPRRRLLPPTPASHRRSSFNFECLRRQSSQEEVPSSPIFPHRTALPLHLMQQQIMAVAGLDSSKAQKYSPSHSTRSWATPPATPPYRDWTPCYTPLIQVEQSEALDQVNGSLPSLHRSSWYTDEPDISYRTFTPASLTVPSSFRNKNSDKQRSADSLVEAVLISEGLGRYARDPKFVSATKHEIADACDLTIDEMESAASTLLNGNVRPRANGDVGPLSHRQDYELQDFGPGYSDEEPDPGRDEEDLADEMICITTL

FRET change, negative = inhibition, inactive:
CN(C)CCOCCOc1ccc(Cl)c2ccccc12 8.55%
Cc1ccc2nc3c(cc(C(N)=S)c(=N)n3CCCOC(C)C)c(=O)n2c1 380%
CCc1nc(SCC(=O)c2ccccc2)c2ccccc2n1 44.6%
COc1ccc(CNC(=O)c2sc(=O)n(Cc3ccc(C)cc3)c2C)cc1OC 4.95% [at 8 µM]
O=C(Cn1ccc([N+](=O)[O-])n1)N1CCCCCC1 3.68%
O=C1CCc2cc(S(=O)(=O)NC(Cc3ccccc3)C(=O)NCCC3=CCCCC3)ccc2N1 (configuration not stated) -3.37%
O=c1oc2c(CN3CCN(CCO)CC3)c(O)ccc2cc1-c1ccccn1 470%
Cc1ccc(C(=O)OCC(=O)Nc2c(C)nn(-c3ccccc3)c2C)c(O)c1 15.9%
CCCOc1ccccc1/C=C1\SC(N)=NC1=O 78.1%
CCOC1=NN(c2ncc(C(F)(F)F)cc2Cl)C(=O)C1 19%
Cc1cccn2c(=O)c3cc(C(=O)NCc4ccc(F)cc4)c(=N)n(CCCN4CCOCC4)c3nc12 90.3%
CC(C)CCN(CCC(C)C)CC(O)Cn1c2ccccc2c(=O)c2ccccc21 (configuration not stated) 20.5%
CCOC(=O)c1c(C)n(C)c2ccc(OCC(O)CN3CCC(C)CC3)cc12 (configuration not stated) 10.5%
CC(=O)c1cccc(-c2ccnc3c2CC(C(=O)NCc2ccc(F)c(F)c2)O3)c1 (configuration not stated) 33.7%
CSc1ccc(Cn2c(C)c(C(=O)NCc3cccc(Cl)c3)sc2=O)cc1 -8.54%
COc1ccccc1NS(=O)(=O)c1cc(NC(=O)CCNC(C)=O)ccc1C 189%
COC(=O)C1=CN(C)C=C(C(=O)OC)C1c1ccccc1Cl 276%
